Measurements as given in PubChem BioAssay (NCATS).
Inconclusive results are not listed. Activity calls are given as the source filed them. Unless noted, calls come from the whole dose curve; as a rule, active = well fitted curve in the direction sought with a large enough effect; inconclusive = small, poorly fitted or top-dose-only effect, or another doubt; inactive = no such curve, though single readings can be large; an effect the other way counts as inactive or inconclusive.

What was measured:
[1] = target: Cytochrome P450 1A2 (Homo sapiens) (UniProt P05177); assay: p450-cyp1a2 (AID 410; calls by dose curve; note: potency is the fitted concentration of half-maximal effect)
Cytochrome P450 1A2 (Homo sapiens), sequence (P05177 whole entry, looked up): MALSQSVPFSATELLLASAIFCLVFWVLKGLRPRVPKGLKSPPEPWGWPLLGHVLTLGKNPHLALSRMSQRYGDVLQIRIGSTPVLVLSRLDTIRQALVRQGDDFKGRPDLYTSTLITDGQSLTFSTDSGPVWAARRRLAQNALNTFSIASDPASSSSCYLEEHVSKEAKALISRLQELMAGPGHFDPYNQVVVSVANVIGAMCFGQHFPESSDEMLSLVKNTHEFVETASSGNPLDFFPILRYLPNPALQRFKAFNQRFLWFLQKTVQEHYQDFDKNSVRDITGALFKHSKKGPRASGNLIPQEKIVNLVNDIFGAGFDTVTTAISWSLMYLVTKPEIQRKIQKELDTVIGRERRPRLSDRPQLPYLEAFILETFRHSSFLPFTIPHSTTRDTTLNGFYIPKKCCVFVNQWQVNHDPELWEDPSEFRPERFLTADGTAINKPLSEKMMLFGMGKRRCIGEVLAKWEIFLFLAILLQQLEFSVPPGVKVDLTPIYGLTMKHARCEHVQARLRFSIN
Summary of the method: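 Read-out is luminescence from luciferin produced by CYP1A2 demethylation of Luciferin-ME (100uM, at Km). Detection reagent stopped the 60 min NADPH-dependent reaction; signals were normalized to 57 uM furafylline.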

[2] = target: Glucocorticoid receptor (Homo sapiens) (UniProt P04150); assay: GR-GFP Redistribution (AID 450;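 active = compounds whose dose series gives a full or clear partial fitted curve of increased nuclear translocation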; note: potency is the fitted concentration of half-maximal effect); details: U2OS GR-GFP nuclear translocation, laser cytometry, 2 h
Glucocorticoid receptor (Homo sapiens), sequence (P04150 whole entry, looked up, the tested form may be a part): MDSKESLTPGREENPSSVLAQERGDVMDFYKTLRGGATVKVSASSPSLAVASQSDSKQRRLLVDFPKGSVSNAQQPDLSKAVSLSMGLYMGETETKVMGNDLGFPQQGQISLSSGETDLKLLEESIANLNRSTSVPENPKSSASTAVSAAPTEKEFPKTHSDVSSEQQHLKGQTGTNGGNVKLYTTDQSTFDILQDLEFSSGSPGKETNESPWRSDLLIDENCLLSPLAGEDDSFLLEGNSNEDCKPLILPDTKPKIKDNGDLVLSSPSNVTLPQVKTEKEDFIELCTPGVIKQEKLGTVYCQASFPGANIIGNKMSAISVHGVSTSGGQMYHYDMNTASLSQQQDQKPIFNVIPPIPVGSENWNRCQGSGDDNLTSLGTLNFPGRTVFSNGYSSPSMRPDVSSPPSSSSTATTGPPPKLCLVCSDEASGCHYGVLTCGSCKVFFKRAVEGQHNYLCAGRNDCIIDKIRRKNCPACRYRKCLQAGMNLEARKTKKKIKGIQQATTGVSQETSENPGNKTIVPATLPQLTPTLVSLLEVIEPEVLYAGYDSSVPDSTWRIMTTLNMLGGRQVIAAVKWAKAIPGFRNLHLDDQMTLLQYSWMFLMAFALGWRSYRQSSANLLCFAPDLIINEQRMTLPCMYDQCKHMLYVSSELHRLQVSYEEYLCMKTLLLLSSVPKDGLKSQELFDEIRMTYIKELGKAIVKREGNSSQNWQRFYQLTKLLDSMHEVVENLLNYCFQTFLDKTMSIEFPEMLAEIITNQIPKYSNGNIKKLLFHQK

[3] = target: Mitogen-activated protein kinase 10 (Mus musculus) (UniProt Q61831); assay: JNK3 AlphaScreen Assay (AID 530; active = well fitted curve in either direction with a large enough effect, not every such curve was filed as active;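 note: kinase came from lysate of stimulated human HepG2 cells; signal reports phosphorylation of biotinylated GST-cJun 1-79 at Ser73 with 10 µM ATP; series mostly up to about 57 µM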)
Summary of the method: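 Kinase buffer: 20 mM Tris-HCl pH 7.6, 10 mM MgCl2, 1 mM DTT, 0.1 mM Na3VO4, 0.01% Tween-20; ATP 10 uM. Substrate biotin-GST-cJun(1-79), enzyme from activated HepG2 lysates. Detection by Ser73 phospho-antibody AlphaScreen.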

[4] = target: 3',5'-cyclic-AMP phosphodiesterase 4B (Homo sapiens) (UniProt Q07343); assay: qHTS Assay for Inhibitors of PDE-IV (AID 607; active = well fitted activation curve with a large enough effect in the main read-out, with a control signal flat, not every such curve was filed as active)
3',5'-cyclic-AMP phosphodiesterase 4B (Homo sapiens), sequence (Q07343 whole entry, looked up): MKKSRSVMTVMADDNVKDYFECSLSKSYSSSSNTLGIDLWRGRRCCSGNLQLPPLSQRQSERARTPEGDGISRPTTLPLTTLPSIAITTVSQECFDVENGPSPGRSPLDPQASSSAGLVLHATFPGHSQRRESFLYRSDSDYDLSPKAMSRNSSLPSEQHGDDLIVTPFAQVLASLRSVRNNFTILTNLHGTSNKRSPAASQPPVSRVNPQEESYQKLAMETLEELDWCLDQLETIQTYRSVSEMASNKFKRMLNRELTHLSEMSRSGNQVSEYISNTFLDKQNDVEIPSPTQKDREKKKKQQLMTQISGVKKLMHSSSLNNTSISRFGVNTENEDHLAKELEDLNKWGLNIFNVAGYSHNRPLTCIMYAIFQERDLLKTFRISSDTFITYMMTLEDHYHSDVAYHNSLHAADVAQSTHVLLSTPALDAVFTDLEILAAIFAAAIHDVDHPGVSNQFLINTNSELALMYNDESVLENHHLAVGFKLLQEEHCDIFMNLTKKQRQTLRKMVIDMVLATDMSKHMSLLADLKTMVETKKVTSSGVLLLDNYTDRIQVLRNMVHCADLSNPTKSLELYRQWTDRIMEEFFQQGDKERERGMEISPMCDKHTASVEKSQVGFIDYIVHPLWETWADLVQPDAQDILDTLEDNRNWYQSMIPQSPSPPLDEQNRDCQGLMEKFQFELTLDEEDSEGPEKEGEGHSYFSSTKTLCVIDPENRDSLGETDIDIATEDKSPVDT
Summary of the method: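 HEK293 ACTOne cells with CNG channel (1000/well), endogenous PDE4; membrane potential dye, compounds up to 22.9 uM final. Fluorescence Ex 535/Em 590; RO 20-1724 (100 uM final) as reference.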

[5] = target: Ubiquitin carboxyl-terminal hydrolase 1 (Homo sapiens) (UniProt O94782); assay: Inhibitors of USP1/UAF1: Pilot qHTS (AID 504865);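 note: rhodamine fluorescence freed from ubiquitin-rhodamine substrate followed over time; top concentration of the series differs between compounds; nearly all actives have a fitted effect of over 35% in size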
Ubiquitin carboxyl-terminal hydrolase 1 (Homo sapiens), sequence (O94782 whole entry, looked up): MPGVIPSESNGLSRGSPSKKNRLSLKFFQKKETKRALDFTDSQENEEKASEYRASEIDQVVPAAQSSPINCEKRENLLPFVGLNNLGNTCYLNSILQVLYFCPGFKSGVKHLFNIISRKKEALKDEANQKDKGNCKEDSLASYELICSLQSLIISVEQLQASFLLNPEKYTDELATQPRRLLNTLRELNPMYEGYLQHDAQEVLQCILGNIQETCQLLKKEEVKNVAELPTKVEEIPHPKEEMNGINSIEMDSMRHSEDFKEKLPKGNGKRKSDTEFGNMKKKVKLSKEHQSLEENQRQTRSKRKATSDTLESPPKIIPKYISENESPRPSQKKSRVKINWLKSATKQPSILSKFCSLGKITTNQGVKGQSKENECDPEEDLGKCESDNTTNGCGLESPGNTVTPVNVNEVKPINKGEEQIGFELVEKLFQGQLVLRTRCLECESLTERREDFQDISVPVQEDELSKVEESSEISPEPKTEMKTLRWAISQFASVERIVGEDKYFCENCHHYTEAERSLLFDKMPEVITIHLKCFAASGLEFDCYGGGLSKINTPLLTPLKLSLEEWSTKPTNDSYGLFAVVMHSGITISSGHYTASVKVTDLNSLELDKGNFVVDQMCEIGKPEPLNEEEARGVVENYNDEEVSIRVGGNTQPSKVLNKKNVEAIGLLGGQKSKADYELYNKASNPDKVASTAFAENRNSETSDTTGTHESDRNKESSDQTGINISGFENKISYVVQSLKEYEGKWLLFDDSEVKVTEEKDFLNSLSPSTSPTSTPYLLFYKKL
Summary of the method: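 1nM USP1/UAF1 + cpd, 15 min RT; start w/ Ub-Rho 150nM final; kinetic FL 480/540 nm, 6 reads q60 s. Buffer 50mM HEPES pH 7.8, 0.5mM EDTA, 1mM TCEP, 0.01% Tween-20, 0.1 mg/ml BSA.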

[6] = target: DNA dC->dU-editing enzyme APOBEC-3G (Homo sapiens) (UniProt Q9HC16); assay: qHTS for inhibitors of Vif-A3G interactions: Validation (AID 588379)
DNA dC->dU-editing enzyme APOBEC-3G (Homo sapiens), sequence (Q9HC16 whole entry, looked up): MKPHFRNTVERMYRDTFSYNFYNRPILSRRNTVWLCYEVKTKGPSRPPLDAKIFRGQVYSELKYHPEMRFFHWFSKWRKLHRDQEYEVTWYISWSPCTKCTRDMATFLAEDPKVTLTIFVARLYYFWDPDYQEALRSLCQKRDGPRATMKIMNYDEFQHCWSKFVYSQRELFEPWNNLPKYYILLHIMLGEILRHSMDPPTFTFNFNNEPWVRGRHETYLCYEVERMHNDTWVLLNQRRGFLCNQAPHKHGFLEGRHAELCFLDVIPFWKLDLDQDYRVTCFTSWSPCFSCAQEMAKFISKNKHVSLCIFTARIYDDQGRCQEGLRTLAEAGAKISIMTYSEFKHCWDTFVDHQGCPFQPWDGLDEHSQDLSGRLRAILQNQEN
Summary of the method: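 Yellow fluorescence (Ex 488, Em 500-530) of Vif-coexpressing HeLa A3G-eYFP cells, scanned by Acumen cytometer, reports blocked A3G degradation. Cells plated at 700/well overnight at 37 deg C before compound addition, then a further overnight compound incubation at 37 deg C.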

[7] = tested on: Zika virus NS2B-NS3 protease; assay: Primary screen GU AMC qHTS for Zika virus inhibitors (AID 1347154); note: nearly all actives have a fitted effect of over 70% in size
Summary of the method: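 Fluorogenic AMC-substrate cleavage by noncovalent NS2B-NS3 protease complex (25 nM, pH 8.0 Tris buffer with Tween 20) followed for 15 minutes at room temperature (~20% conversion). Percent inhibition from ex340/em450 signal change, fitted by 4-parameter Hill equation.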

[8] = Primary qHTS for small molecule stabilizers of the endoplasmic reticulum resident proteome: Secreted ER Calcium Modulated Protein (SERCaMP) assay (AID 1508630)
Summary of the method: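 The SH-SY5Y reporter protocol was run at 3 concentrations up to 38.3 uM (primary) or 11 concentrations (follow-up): 16 h compound, 100 nM thapsigargin for 4 h, then extracellular luciferase luminescence.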

[9] = target: Glucocorticoid receptor (Homo sapiens) (UniProt P04150); assay: GR-EFC Redistribution (AID 451; calls by dose curve; note: potency is the fitted concentration of half-maximal effect); details: CHO-K1 GR-EFC translocation, beta-gal luminescence, 2 h
Summary of the method: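 Translocation of GR-ED fusion to nuclear EA restores b-gal, read by luminescence after 1 h room-temperature detection. Engineered CHO-K1 biosensor cells, 1,000/well, exposed 2 h at 37 C to titrations up to 46 uM final.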

[10] = target: Cytochrome P450 3A4 (Homo sapiens) (UniProt P08684); assay: qHTS Assay for Inhibitors and Substrates of Cytochrome P450 3A4 (AID 884); note: potency is the fitted concentration of half-maximal effect; nearly all actives have a fitted effect of over 50% in size
Cytochrome P450 3A4 (Homo sapiens), sequence (P08684 whole entry, looked up): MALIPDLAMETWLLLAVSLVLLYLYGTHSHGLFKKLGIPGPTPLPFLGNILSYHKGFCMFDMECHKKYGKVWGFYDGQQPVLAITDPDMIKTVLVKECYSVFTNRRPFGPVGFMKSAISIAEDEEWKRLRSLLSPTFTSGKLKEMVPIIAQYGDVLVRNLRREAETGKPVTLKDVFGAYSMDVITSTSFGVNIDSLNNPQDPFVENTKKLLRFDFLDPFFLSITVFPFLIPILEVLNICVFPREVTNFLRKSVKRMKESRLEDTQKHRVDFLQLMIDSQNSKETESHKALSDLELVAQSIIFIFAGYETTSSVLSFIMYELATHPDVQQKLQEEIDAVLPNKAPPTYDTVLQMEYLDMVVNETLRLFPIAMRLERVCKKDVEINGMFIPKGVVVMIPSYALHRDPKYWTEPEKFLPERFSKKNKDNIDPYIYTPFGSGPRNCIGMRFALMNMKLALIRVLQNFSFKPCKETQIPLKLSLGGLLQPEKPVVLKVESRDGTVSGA
Summary of the method: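 Luminescent readout of luciferin produced by CYP3A4 (20 nM) dealkylation of Luciferin-PPXE, 25 uM (its KM). NADPH-driven reaction ran 60 min at RT after 10 min compound preincubation; data scaled to 57 uM ketoconazole as 100% inhibition.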

[11] = target: Cytochrome P450 3A4 (Homo sapiens) (UniProt P08684); assay: qHTS Assay for Activators of Cytochrome P450 3A4 (AID 885); note: nearly all actives have a fitted effect of over 65% in size
Summary of the method: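 Human CYP3A4 dealkylates Luciferin-PPXE to luciferin, which luciferase detection converts to light. Substrate was at its KM (25uM), buffer 200mM KPO4, reaction 60 min at RT.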

[12] = target: Cytochrome P450 2D6 (Homo sapiens) (UniProt P10635); assay: qHTS Assay for Inhibitors and Substrates of Cytochrome P450 2D6 (AID 891); note: potency is the fitted concentration of half-maximal effect; nearly all actives have a fitted effect of over 60% in size
Cytochrome P450 2D6 (Homo sapiens), sequence (P10635 whole entry, looked up): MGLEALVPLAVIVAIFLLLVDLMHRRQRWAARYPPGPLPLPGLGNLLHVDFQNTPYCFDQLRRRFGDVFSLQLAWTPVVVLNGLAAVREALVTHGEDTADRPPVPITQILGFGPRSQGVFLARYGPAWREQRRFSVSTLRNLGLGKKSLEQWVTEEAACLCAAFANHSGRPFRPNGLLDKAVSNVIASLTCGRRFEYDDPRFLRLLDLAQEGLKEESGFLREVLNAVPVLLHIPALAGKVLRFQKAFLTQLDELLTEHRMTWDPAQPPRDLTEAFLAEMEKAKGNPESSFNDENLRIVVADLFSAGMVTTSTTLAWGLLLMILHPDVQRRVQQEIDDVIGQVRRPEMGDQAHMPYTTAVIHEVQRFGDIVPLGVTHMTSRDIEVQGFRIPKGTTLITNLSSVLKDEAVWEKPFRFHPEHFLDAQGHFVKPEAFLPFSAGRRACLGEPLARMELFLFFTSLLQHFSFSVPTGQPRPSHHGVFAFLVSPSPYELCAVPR
Summary of the method: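 Luminescent read-out of luciferin formed by 5 nM human CYP2D6 demethylating 30 uM Luciferin-ME EGE (Km level) over 60 min at room temperature after NADPH regeneration addition. Data normalized to full inhibition by 1.43 uM quinidine.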

[13] = target: Cytochrome P450 2C19 (Homo sapiens) (UniProt P33261); assay: qHTS Assay for Inhibitors and Substrates of Cytochrome P450 2C19 (AID 899); note: nearly all actives have a fitted effect of over 60% in size; note: potency is the fitted concentration of half-maximal effect
Cytochrome P450 2C19 (Homo sapiens), sequence (P33261 whole entry, looked up): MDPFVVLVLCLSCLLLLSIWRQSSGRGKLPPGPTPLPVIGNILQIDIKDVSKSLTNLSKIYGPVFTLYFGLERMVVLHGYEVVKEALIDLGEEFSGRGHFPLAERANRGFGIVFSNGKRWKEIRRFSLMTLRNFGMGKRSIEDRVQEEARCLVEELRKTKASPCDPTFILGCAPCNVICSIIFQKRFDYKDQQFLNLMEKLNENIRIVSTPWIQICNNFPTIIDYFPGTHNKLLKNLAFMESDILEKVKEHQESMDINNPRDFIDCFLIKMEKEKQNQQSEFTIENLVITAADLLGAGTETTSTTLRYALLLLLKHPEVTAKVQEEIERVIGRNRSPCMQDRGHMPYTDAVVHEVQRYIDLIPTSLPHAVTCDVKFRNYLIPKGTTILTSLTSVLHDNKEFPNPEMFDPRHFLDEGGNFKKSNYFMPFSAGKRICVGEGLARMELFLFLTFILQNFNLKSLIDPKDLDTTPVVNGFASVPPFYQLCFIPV
Summary of the method: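 Luminescence readout of luciferin formed from 10uM Luciferin-H EGE (KM level) by 5 nM CYP2C19 in 50mM KPO4. 60 min NADPH-driven reaction at 37C after 10 min compound preincubation; data scaled to 57uM ketoconazole inhibition.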

[14] = target: Cytochrome P450 2C9 (Homo sapiens) (UniProt P11712); assay: qHTS Assay for Inhibitors and Substrates of Cytochrome P450 2C9 (AID 883); note: nearly all actives have a fitted effect of over 60% in size
Summary of the method: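 Luminescent read-out of deoxyluciferin hydroxylation, normalized to 57uM sulphaphenazole (AC100). Reaction: 10nM enzyme, 100uM Luciferin-H (equal to KM), 25mM KPO4, 10 min compound preincubation, then 60 min with NADPH regeneration, both at 37C.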

[15] = target: Guanine nucleotide-binding protein G(i) subunit alpha-1 (Homo sapiens) (UniProt P63096); assay: qHTS Assay for Inhibitors of RGS12 GoLoco Motif Activity (Green Fluorophore) (AID 879);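 note: negative values mean loss of peptide binding seen as reduced polarization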
Summary of the method: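 A drop in FITC polarization marked displacement of the FITC-tagged RGS12 GoLoco peptide (10 nM) from Gαi1 (50 nM). Compounds were incubated 10 min at room temperature in Tris pH 7.5 buffer containing 150 mM NaCl, 0.1 mM GDP and 0.05% NP40; unlabeled peptide titration served as control.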

[16] = target: Muscarinic acetylcholine receptor M1 (Rattus norvegicus) (UniProt P08482); assay: qHTS Assay for Antagonists of Acetylcholine Muscarinic M1 Receptor: Kinetic Measurement of Intracellular Calcium Response (AID 943); note: potency is the fitted concentration of half-maximal effect; nearly all actives have a fitted effect of over 75% in size
Summary of the method: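 Quantitative HTS in CHO-M1 (rat receptor) cells: 10 min compound exposure ahead of 100 nM carbachol, Fluo-4 fluorescence followed 4 min, value expressed as peak-to-basal ratio.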

[17] = target: Pyruvate kinase (Leishmania mexicana) (UniProt Q27686); assay: qHTS Validation Assay for Inhibitors of Leishmania Mexicana Pyruvate Kinase (AID 945)
Summary of the method: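 Purified LmPYK (E451W mutant, 0.2 nM) was incubated 1 h at room temperature with 0.5 mM PEP and 0.1 mM ADP in 50 mM imidazole pH 7.2, 50 mM KCl, 7 mM MgCl2; ATP formed was read by PKLight luminescence, normalized to DMSO wells.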

[18] = target: Pyruvate kinase PKM (Homo sapiens) (UniProt P14618); assay: qHTS Assay for Activators of Human Muscle Pyruvate Kinase (AID 954; active = well fitted curve in the direction sought with a large enough effect, not every such curve was filed as active)
Summary of the method: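 Compound pinned into substrate mix (0.5 mM PEP, 0.1 mM ADP), then 0.1 nM PKM2 added; 1 h, RT. Stop/detection luciferase reagent added, luminescence read. Normalized to no-inhibition and no-enzyme or reference-inhibitor controls.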

[19] = target: alpha-glucosidase (Oryza sativa, rice) (UniProt Q653V4); assay: Counterscreen for Glucocerebrosidase Inhibitors: qHTS Assay for Rice alpha-Glucosidase at pH 5.0 (AID 997)
Summary of the method: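 Endpoint fluorogenic assay at pH 5.0: compounds (0.7 nM to 77 uM) titrated against 4 nM rice enzyme and 400 uM 4-MU-alpha-glucoside for 20 min at room temperature; NaOH/glycine stop, read ex 365/em 440 nm, Hill-fitted AC50.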

Measured: Potency

CCCCCCc1c(C[C@H](N)C(=O)O)o[nH]c1=O
active: [1] 31.6 µM
inactive: [2] > 46 µM | [3] | [4] | [5] | [6] | [7] | [8]

O=S(=O)(NCCCCCCc1ccccc1)c1cccc2c(Cl)cccc12
inactive: [2] > 46 µM | [9] > 46 µM | [11] | [6] | [7] | [8]
active: [1] 15.8 µM | [10] 2.51 µM

CS(=O)(=O)Nc1ccc([N+](=O)[O-])cc1OC1CCCCC1
inactive: [2] > 46 µM | [9] > 46 µM | [11] | [6] | [7] | [8]
active: [1] 3.98 µM | [12] 0.0501 µM | [13] 0.0794 µM

O=C(O)CC/C=C\C[C@@H]1CO[C@H](c2ccccc2Cl)O[C@@H]1c1ccccc1O
inactive: [2] > 46 µM | [9] > 46 µM | [3] | [11] | [5] | [6] | [7] | [8]

O=C(Nc1ccccc1)[C@@]12C[C@@H]1/C(=N/O)c1ccccc1O2
inactive: [2] > 46 µM | [9] > 46 µM | [4] | [6] | [7] | [8]

COc1ccccc1N1CCN(C[C@@H](C(=O)NC(C)(C)C)c2ccccc2)CC1
inactive: [2] > 46 µM | [9] > 46 µM | [5] | [6] | [7] | [8]

O=C(N/N=C\c1ccccc1O)c1ccccc1O
active: [12] 7.94 µM
inactive: [2] > 46 µM | [9] > 46 µM | [4] | [14] | [11] | [13] | [5] | [7] | [8]

CCCCCCCCCCCCCCCC(=O)O[C@H](CC(=O)O)C[N+](C)(C)C
active: [16] 5.62 µM
inactive: [2] > 46 µM | [9] > 46 µM | [3] | [4] | [15] | [17] | [18] | [19] | [6] | [7] | [8]

CN1CCc2cc3c(cc2[C@@H]1[C@@H]1C(=O)Oc2c1ccc1c2OCO1)OCO3
active: [10] 1.26 µM | [13] 0.02 µM
inactive: [2] > 46 µM | [3] | [4] | [11] | [6] | [7] | [8]

Nc1nc(NCCc2ccc(O)cc2)nc2nc(-c3ccco3)nn12
inactive: [2] > 46 µM | [9] > 46 µM | [4] | [11] | [5] | [6] | [7] | [8]
